In PubChem BioAssay AID1422 (Emory University Molecular Libraries Screening Center, 2008):
The whole screen tested about 260,000 compounds, of which about 1,300 (0.5%) were called active. Only a selection was taken, and actives are over-represented in it overall. Unmarked numbers belong to inactive results.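 The calls were made as follows: active = percent inhibition above 40 after rounding to a whole number; inactive = the rest.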

These compounds were tested against Prostaglandin E2 receptor EP2 subtype (Homo sapiens) (UniProt P43116) (assay: blockers of PGE2-driven EP2 cAMP signalling – TR-FRET cAMP, C6 glioma cells, primary screen (AID 1422;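 also: rat C6 glioma host cells with rolipram phosphodiesterase inhibitor present; the protocol text gives 20 µM as final concentration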)). Settings: C6 glioma cells expressing human EP2, cAMP TR-FRET; at 25 µM; active compounds read high; cells stimulated with saturating PGE2.
Sequence of Prostaglandin E2 receptor EP2 subtype (Homo sapiens) (P43116 whole entry, looked up): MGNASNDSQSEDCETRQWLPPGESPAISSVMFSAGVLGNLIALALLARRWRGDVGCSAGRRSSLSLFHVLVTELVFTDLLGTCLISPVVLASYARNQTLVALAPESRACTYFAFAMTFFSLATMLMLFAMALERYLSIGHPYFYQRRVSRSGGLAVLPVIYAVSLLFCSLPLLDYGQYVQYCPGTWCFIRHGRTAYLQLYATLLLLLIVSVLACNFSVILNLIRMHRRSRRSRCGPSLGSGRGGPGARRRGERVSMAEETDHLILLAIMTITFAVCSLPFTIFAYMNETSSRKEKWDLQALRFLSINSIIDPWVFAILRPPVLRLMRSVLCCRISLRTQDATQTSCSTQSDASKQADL

Row | SMILES | inhibition
1 | CC(C)OCCCNc1ncnc2c1[nH]c1ccc(F)cc12 | 46.2% (active)
2 | COC(=O)c1c(NC(=O)c2cccc(C)c2)sc(C(=O)Nc2cccc(OC)c2)c1C | 7.04%
3 | C=C(C)Cn1c(N2CCC(C)CC2)nc2c1c(=O)[nH]c(=O)n2C | 10.2%
4 | Cc1nnc(NC(=O)CN2CCN(C3CCCCC3)CC2)s1 | 13.3%
5 | O=C(NCc1ccccc1)C(=O)c1c[nH]c2ccccc12 | 12.1%
6 | Cc1ccc2[nH]c(=O)c(CN(Cc3ccccc3Cl)C(=O)N3CCCC3)cc2c1 | 11.3%
7 | COc1ccc(CN(Cc2cccnc2)C2CC(C)(C)NC(C)(C)C2)cc1OC | 9.23%
8 | CCOc1ccc2nc(SCC(=O)OC(C)C)c(C#N)cc2c1 | 10.9%
9 | Cc1cccc(N(CC(=O)NC2CCCC2)C(=O)c2snc(C(=O)NC3CCCCC3)c2N)c1C | 13.6%
10 | OC(CN1CCC(O)(c2cccc(C(F)(F)F)c2)CC1)c1ccccc1 (stereo not drawn) | 5.58%
11 | O=C(Nn1c(-c2ccccc2)nc2ccccc2c1=O)c1ccc([N+](=O)[O-])cc1 | 6.91%
12 | C=CCOc1cccc(C2C(C(=O)c3ccc(C)o3)=C(O)C(=O)N2c2nnc(C)s2)c1 (stereo not drawn) | 45.8% (active)
13 | COc1ccc2[nH]c3ccc(OC)cc3c2c1 | 6.17%
14 | CCc1cc2cc3c(cc2nc1SCC(=O)Nc1ccccc1Br)OCCO3 | 8.66%
15 | CC(=O)Nc1ccc(S(=O)(=O)N2CC=C[C@@H]2C(=O)NCCc2ccccc2)cc1 | 8.27%
16 | O=c1[nH]c2cc3c(cc2cc1C(c1nnnn1C1CCCCC1)N1CCCCC1)OCCO3 (stereo not drawn) | 6.82%
17 | CC1CCc2c(sc3ncnc(SCc4cc(=O)[nH]c5ccccc45)c23)C1 (stereo not drawn) | 13.1%
18 | CCN1CCN(C(=O)Nc2cccc(Cl)c2)CC1 | 10.7%
19 | CC(C)OCCCNC(=O)c1cc(Sc2ccc(F)cc2)nc2ccccc12 | 8.64%
20 | CCCc1[nH]nc2c1C(C1CC=CCC1)C(C#N)=C(N)O2 (stereo not drawn) | 3.84%
21 | CCCC(=O)C1CCN(Cc2ccccc2)CC1 | 13%
22 | O=C(CN1N=C(c2ccccc2)Cn2c(cc3sccc32)C1=O)NCC1CCCO1 (stereo not drawn) | 4.16%
23 | Fc1ccc2[nH]c3c(N4CCSCC4)ncnc3c2c1 | 59.2% (active)
24 | CCC(CN1CCC(C)CC1)NC(=O)Cc1c(C)nc(OC)nc1OC (stereo not drawn) | 0.46%
25 | COc1cc(OC)cc(-n2nnnc2SCC(=O)N2CCN(C)CC2)c1 | 10.8%
26 | COC(=O)/C=C\C(=O)Nc1cccc([N+](=O)[O-])c1 | 113% (active)
27 | CC(C)(C)C1=NN(CC(=O)NCCc2ccco2)C(=O)c2cc3ccccc3n2C1 | 11.5%
28 | CC(Nc1nc(N2CCCC2)nc2ccccc12)c1ccccc1 (stereo not drawn) | 48.2% (active)
